High-throughput results as filed in PubChem BioAssay.
Giardia FBPA inh: inhibitors of Giardia lamblia fructose-1,6-bisphosphate aldolase; A8B2U2; purified Giardia FBPA; Potency, µM (series often up to 59.6 µM), for inactives: at the top dose activity, negative = inhibition, most hits filed as inhibitors; actives 0.71% (n = 290,000); also: potency is read from the fitted curve at half-maximal effect; % is scaled to controls: 0 for no effect and ±100 for the full control effect; nearly all actives have a fitted effect of over 55% in size
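40 nM FBPA preincubated 10 min at RT with compound (up to 57.5 uM final), then substrate plus GAPDH/TPI/NAD/arsenate coupling and diaphorase/resazurin added. Fluorescence read after 20 min at RT, 525/598 nm.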
Cycloheximide cs: counter-screen for Shiga toxin inhibitors: cycloheximide protein synthesis inhibition; max response, %; actives 12% (n = 300,000); cell reporter, cycloheximide protein synthesis inhibition counterscreen; AID 2314; in the data active = max response mostly above about 13%, no sharp cut-off; inactive = mostly below about 14%; also: read at 38.3 µM for the half of the compounds with a filed dose; 0% is about no effect
LmPK inh: inhibitors of Leishmania mexicana pyruvate kinase; purified LmPK, Kinase-Glo ATP luminescence, 1 h; Potency, µM (series often up to 57.5 µM), inactives show at the highest dose activity change, negative = inhibition, hits mostly inhibitors; actives 0.37% (n = 290,000); Q27686; AID 1721; also: potency is read from the fitted curve at half-maximal effect; % is scaled to controls: 0 for no effect and ±100 for the full control effect
Target sequence (Q27686 whole entry, looked up): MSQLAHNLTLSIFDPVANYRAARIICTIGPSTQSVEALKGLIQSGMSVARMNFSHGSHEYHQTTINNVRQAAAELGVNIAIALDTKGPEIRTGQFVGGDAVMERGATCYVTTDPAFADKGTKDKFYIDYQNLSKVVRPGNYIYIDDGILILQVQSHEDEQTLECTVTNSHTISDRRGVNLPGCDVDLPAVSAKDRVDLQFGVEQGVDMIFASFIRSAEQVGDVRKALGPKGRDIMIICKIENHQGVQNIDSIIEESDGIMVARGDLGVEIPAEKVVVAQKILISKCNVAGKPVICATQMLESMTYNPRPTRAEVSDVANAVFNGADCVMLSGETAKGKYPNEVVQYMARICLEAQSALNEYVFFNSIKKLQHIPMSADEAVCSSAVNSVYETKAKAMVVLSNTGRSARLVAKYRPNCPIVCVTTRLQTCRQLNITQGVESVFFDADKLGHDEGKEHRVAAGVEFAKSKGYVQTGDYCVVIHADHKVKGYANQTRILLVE
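In 50 mM imidazole pH 7.2 with 7 mM MgCl2, LmPK (0.1 nM) turned over PEP (0.5 mM) and ADP (0.1 mM) for 1 h at room temperature. Luciferase read-out of ATP.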
Shiga toxin inh: blocks Shiga toxin action in Vero cells | Vero cells, Shiga toxin protein synthesis inhibition reporter | inhibition, % at 38.7 µM | actives 9.2% (n = 290,000) | AID 2315; in the data active = inhibition mostly above about 28%, no sharp cut-off; inactive = mostly below about 43%; also: 0% is about no effect
TbPYK inhibitor: T. brucei pyruvate kinase inhibition; TbPYK enzyme, Kinase-Glo Plus ATP luminescence, 45 min; Q57TT1; actives 0.12% (n = 410,000); Potency, µM (highest dose often 76.8 µM), for inactives: at the highest dose activity, negative = inhibition, hits mostly inhibitors; AID 624173; also: potency is read from the fitted curve at half-maximal effect; % is scaled to controls: 0 for no effect and ±100 for the full control effect; nearly all actives have a fitted effect of over 50% in size
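Quantitative HTS: titrated library compounds versus trypanosomal pyruvate kinase in TEA buffer (pH 7.2) containing KCl, MgCl2, BSA and Tween-20. Reactions were initiated with ADP, 130 uM final. Kinase-Glo Plus luminescence was read after 45 min at RT.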
RE007 growth inh: less growth of the S. pombe RE007 Vpr strain; S. pombe RE007 Vpr strain, BacTiter-Glo ATP luminescence, 24 h; Potency, µM (series often up to 92.2 µM), without a hit: top-dose activity change, negative = less growth, most hits filed as inhibitors; actives 0.21% (n = 360,000); AID 651644; active = well fitted falling curve with a large enough effect; inconclusive = small, poorly fitted or top-dose-only effect; inactive = no such curve, though single readings can be large or run the other way; also: potency is read from the fitted curve at half-maximal effect; % is scaled to controls: 0 for no effect and ±100 for the full control effect; nearly all actives have a fitted effect of over 50% in size
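Fission yeast RE007 carrying one integrated HIV-1 vpr copy, seeded at OD 0.01 in PMG+AL medium with 23 nL pinned compound. Grown 24 h at 30 degrees; viability read by BacTiter-Glo luminescence after 5 min.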
The depositor's hits bear a star; [ ] = dose if it differs, or a comment. The entries come from a sample that favours hits as a whole. Unless noted, calls follow the shape of the dose curve; as a rule, active = well fitted curve in the direction sought with a large enough effect; inconclusive = small, poorly fitted or top-dose-only effect, or another doubt; inactive = no such curve, though single readings can be large; an effect the other way counts as inactive or inconclusive.

What do the screens show for `O=C(NNC(=O)C1CC1)c1ccc(F)cc1F`?
TbPYK inhibitor: -2.6%; RE007 growth inh: -8.1%

What do the screens show for `Cc1cc(C)nc(N/N=C/c2ccc(N3CCOCC3)cc2)n1`?
Giardia FBPA inh: -9.0%; Cycloheximide cs: -4.3; LmPK inh: -0.2%; Shiga toxin inh: 1.8; TbPYK inhibitor: 6.0%; RE007 growth inh: 0.5%

How did CC(=O)OCC1=C[C@H]2[C@@H]3C(C)(C)[C@]3(OC(C)=O)C[C@@H](C)[C@]2(O)[C@@H]2C=C(C)C(=O)[C@@]2(O)C1 do in these assays?
Giardia FBPA inh: -9.1%; Cycloheximide cs: 11.2; Shiga toxin inh: -3.0

What do the screens show for `Cc1cc(C)cc(NCc2cc3c(cc2[N+](=O)[O-])OCO3)c1`?
Giardia FBPA inh: -13.4%; Cycloheximide cs: 0.5; LmPK inh: -4.0%; Shiga toxin inh: 16.9; TbPYK inhibitor: -0.2%; RE007 growth inh: 2.3%

What do the screens show for `CC(C)(C)c1ccc(C(=O)Nc2ncn[nH]2)cc1`?
Giardia FBPA inh: -11.1%; Cycloheximide cs: 33.2*; LmPK inh: -28.2%; Shiga toxin inh: 75.0*; TbPYK inhibitor: -2.3%; RE007 growth inh: 16.9%

How did CC(C)n1c(=O)nc(-c2ccccc2)c2cc3c(cc21)OCO3 do in these assays?
TbPYK inhibitor: -3.2%; RE007 growth inh: 2.0%

How did COc1ccc(CNc2cc(C)ccn2)cc1 do in these assays?
Giardia FBPA inh: 12.9%; Cycloheximide cs: 37.5*; LmPK inh: -2.7%; Shiga toxin inh: 97.3*; TbPYK inhibitor: 0.9%; RE007 growth inh: -7.1%

What do the screens show for `Cc1cc(F)ccc1-c1cc(C(=O)NCc2cccs2)[nH]n1`?
TbPYK inhibitor: 4.2%; RE007 growth inh: 5.1%

How did N#C/C(=C/c1cccc(O)c1)C(=O)NCc1ccc(Cl)cc1 do in these assays?
Giardia FBPA inh: -7.1%; Cycloheximide cs: -3.4; LmPK inh: 3.0%; Shiga toxin inh: 12.4; TbPYK inhibitor: -2.9%; RE007 growth inh: 11.7%

What do the screens show for `CC(C)CSc1nc2ccccc2[nH]1`?
Giardia FBPA inh: -0.4%; Cycloheximide cs: 44.9*; LmPK inh: -11.1%; Shiga toxin inh: 93.5*; TbPYK inhibitor: -2.2%; RE007 growth inh: -8.8%

What do the screens show for `COc1ccc(-c2cc(C(=O)N3CCCc4ccccc43)no2)cc1OC`?
Giardia FBPA inh: 17.1%; Cycloheximide cs: 18.4; LmPK inh: -1.4%; Shiga toxin inh: -15.8; TbPYK inhibitor: 15.0%; RE007 growth inh: 9.5%

Results for Cc1ccc(NC(=O)Cn2cnc3sc(C)c(S(=O)(=O)N4CCN(c5ncccn5)CC4)c3c2=O)cc1F ?
TbPYK inhibitor: -2.0%

What do the screens show for `S=c1[nH]c2ccccc2n2cccc12`?
Giardia FBPA inh: 1.0%; Cycloheximide cs: 1.1; LmPK inh: -0.6%; Shiga toxin inh: -13.1; TbPYK inhibitor: -16.5%; RE007 growth inh: -10.3%

What do the screens show for `O=C(CCNS(=O)(=O)c1c(Cl)cccc1Cl)OCC(=O)c1ccccc1F`?
Giardia FBPA inh: -2.3%; Cycloheximide cs: 10.7; LmPK inh: -0.4%; Shiga toxin inh: active; TbPYK inhibitor: -4.3%; RE007 growth inh: 6.0%

How did NS(=O)(=O)c1ccc(N/N=C/c2cn(-c3ccccc3)nc2-c2cccs2)cc1 do in these assays?
Giardia FBPA inh: 1.8%; Cycloheximide cs: 9.3*; LmPK inh: -1.8%; Shiga toxin inh: 38.9*; TbPYK inhibitor: -12.6%; RE007 growth inh: -4.7%

Results for Cc1ccc2nc(-c3ccc(N4C(=NC(=O)CCC(=O)O)SC5CS(=O)(=O)CC54)cc3)sc2c1 (configuration not stated) ?
Giardia FBPA inh: 6.3%; Cycloheximide cs: 36.9*; LmPK inh: 12.8%; Shiga toxin inh: 124.3*; TbPYK inhibitor: -12.7%; RE007 growth inh: 3.6%

How did COc1cccc(Cn2c(=O)cnc3cnc(Nc4ccccc4)nc32)c1 do in these assays?
Giardia FBPA inh: 2.5%

How did N/C(=N\N=C\c1ccc(Br)o1)c1nonc1N do in these assays?
Giardia FBPA inh: 0.8%; Cycloheximide cs: 46.7*; LmPK inh: -20.5%; Shiga toxin inh: 82.0*; TbPYK inhibitor: -1.0%; RE007 growth inh: -5.7%

How did Cc1ccc(O)c(C(=O)C=Cc2ccccc2)c1 do in these assays?
TbPYK inhibitor: -1.9%; RE007 growth inh: -24.9%

How did O=C(C1CC(c2ccc(Cl)c(Cl)c2)=NO1)N1CCC2(CC1)OCCO2 (configuration not stated) do in these assays?
Giardia FBPA inh: -2.2%; Cycloheximide cs: 27.7*; LmPK inh: 0.3%; Shiga toxin inh: 117.5*; TbPYK inhibitor: -4.6%; RE007 growth inh: 1.6%

What do the screens show for `CCOc1ccc(C(=O)NCc2ccccc2OC)cc1`?
Giardia FBPA inh: -5.5%; Cycloheximide cs: 10.6; LmPK inh: -1.2%; Shiga toxin inh: active; TbPYK inhibitor: 1.5%; RE007 growth inh: 39.9%

How did O=C(N/N=C/c1ccccc1F)c1cccc(NC(=O)c2ccccc2Cl)c1 do in these assays?
Giardia FBPA inh: 8.4%; Cycloheximide cs: 25.6*; LmPK inh: 5.7%; Shiga toxin inh: 56.4*; TbPYK inhibitor: -4.1%; RE007 growth inh: 1.6%

Results for Cc1ccc(NC(=O)CC2Nc3ccccc3NC2=O)cc1Cl (configuration not stated) ?
Giardia FBPA inh: -3.8%; Cycloheximide cs: 28.2*; LmPK inh: -2.5%; Shiga toxin inh: 107.8*; TbPYK inhibitor: -0.7%; RE007 growth inh: 0.2%

What do the screens show for `CCN1C(=O)C(=O)N(CC(=O)NC(C)CCc2ccccc2)C1=O` (configuration not stated)?
TbPYK inhibitor: 3.5%; RE007 growth inh: -10.6%

What do the screens show for `N#Cc1c(N)sc(=S)c2c1CCCCC2`?
Giardia FBPA inh: 10µM*; Cycloheximide cs: 6.0; LmPK inh: -3.3%; Shiga toxin inh: -2.8; TbPYK inhibitor: inconclusive; RE007 growth inh: -3.4%

What do the screens show for `O=C(Nc1ccc(F)cc1F)c1cc(-c2ccco2)on1`?
Giardia FBPA inh: 5.3%; Cycloheximide cs: 30.7*; LmPK inh: -6.1%; Shiga toxin inh: 93.3*; TbPYK inhibitor: -7.6%; RE007 growth inh: 9.6%

Results for Cc1cc(NC(=O)c2ccc(S(=O)(=O)N(C)C)cc2)no1 ?
Giardia FBPA inh: 5.1%; Cycloheximide cs: 10.3; LmPK inh: 0.1%; Shiga toxin inh: 16.8; TbPYK inhibitor: -5.4%; RE007 growth inh: 4.6%

What do the screens show for `COc1ccc(-c2cc(C(F)(F)F)n3nc(-c4ccc(Cl)cc4)cc3n2)cc1OC`?
TbPYK inhibitor: -2.1%

How did Cc1ccc(NC(=O)COC(=O)/C(=C/c2cccs2)c2cccs2)cc1S(=O)(=O)N(C)C do in these assays?
Giardia FBPA inh: -4.6%; Cycloheximide cs: 31.0*; LmPK inh: -0.8%; Shiga toxin inh: 89.4*; TbPYK inhibitor: 1.8%; RE007 growth inh: -22.0%

How did CCOC(=O)C1CCCN(C(=O)c2ccc3c(c2)N(C)C(=O)/C(=C/c2ccccc2Cl)S3)C1 (configuration not stated) do in these assays?
Cycloheximide cs: -1.8; LmPK inh: -12.7%; Shiga toxin inh: -1.9; TbPYK inhibitor: 2.6%; RE007 growth inh: 6.1%

Results for O=C(Nc1ccc2c(c1)OCO2)c1ccc(Br)o1 ?
Giardia FBPA inh: -10.0%; Cycloheximide cs: 47.8*; LmPK inh: 22.4µM*; Shiga toxin inh: 69.1*; TbPYK inhibitor: -3.9%; RE007 growth inh: 9.3%
